This passage reports inhibition results from PubChem BioAssay.

“And” between values parts separate entries of the source, which are not always exact repeats. Equal entries are not always repeated. A number with no mark means an inactive call. The source made the active and inactive calls. No stated cut-off is given here; in the data, active means inhibition above about 42%; inactive means the rest.

Chain of Nuclear receptor subfamily 5 group A member 2 (Homo sapiens) (O00482 whole entry, looked up): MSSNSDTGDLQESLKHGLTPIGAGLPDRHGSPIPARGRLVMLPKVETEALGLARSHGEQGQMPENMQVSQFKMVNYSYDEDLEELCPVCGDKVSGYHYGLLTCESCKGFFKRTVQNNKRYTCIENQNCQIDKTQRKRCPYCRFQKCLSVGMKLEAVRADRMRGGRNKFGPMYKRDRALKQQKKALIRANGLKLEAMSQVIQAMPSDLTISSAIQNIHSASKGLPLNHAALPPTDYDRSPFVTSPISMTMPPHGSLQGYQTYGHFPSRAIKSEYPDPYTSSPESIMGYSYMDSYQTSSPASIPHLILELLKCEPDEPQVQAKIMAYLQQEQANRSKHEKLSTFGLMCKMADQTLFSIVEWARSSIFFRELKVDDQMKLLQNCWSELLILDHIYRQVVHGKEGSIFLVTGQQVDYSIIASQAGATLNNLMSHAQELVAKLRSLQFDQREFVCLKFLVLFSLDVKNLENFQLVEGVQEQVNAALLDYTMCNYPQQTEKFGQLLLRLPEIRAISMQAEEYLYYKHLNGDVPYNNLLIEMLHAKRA

The assay has as its target Nuclear receptor subfamily 5 group A member 2 (Homo sapiens) (UniProt O00482). Briefly: NR5A2 activity suppression in reporter cells – cell-based, luminescence, confirmation (AID 651613).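 Further: HEK293T cells co-transfected with LRH-1 and StAR promoter luciferase reporter; 0% = vehicle wells and 100% = parental cells lacking receptor.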 The settings on record: cell-based LRH-1 luciferase reporter, inverse agonism; at 3.6 µM; active compounds read high.
Turning to `COc1cc(C(=O)Nc2ccccc2N2CCN(S(C)(=O)=O)CC2)cc(OC)c1OC`, the inhibition is 44.5% (active). Take `O=C(NCC1CCCO1)c1ccc(NC(=O)c2cccc([N+](=O)[O-])c2)cc1` (centres undefined): the inhibition is 56.2% (active). The value for `CCn1c2ccccc2c2cc(C3C(C#N)=C(N)Oc4n[nH]c(COC)c43)ccc21` (centres undefined) was 50.8% (active); that for `COc1ccc(CCNC(=O)CSc2nc3[nH]ncc3c(=O)n2-c2ccccc2Br)cc1OC` was 57.3% (active). Turning to `C[n+]1c2cc(N)ccc2cc2ccc(N)cc21`, the inhibition was 109% (active) and 105% (active).

Take `O=C(COc1ccc(F)c(Cl)c1)Nc1ccc(N2CCOCC2)cc1`: the inhibition was 36%. For `CN(C)c1ccc(C=c2c3ccccc3n3c2cc(-c2ccc(Cl)cc2)[n+]3C)cc1`, the inhibition is 102% (active). The result for `O=C(C(Cl)c1ccccc1)N1CCCC1` (centres undefined) reads 51.5% (active); that for `O=C(Nc1ccc2oc(-c3ccncc3)nc2c1)c1ccc([N+](=O)[O-])o1`, 63.7% (active); that for `CC(=O)Nc1ccc(NC(=O)CSc2ccc(-c3ccc(-n4ccnc4)cc3)nn2)cc1`, 52% (active). The result for `Nc1ccc(Br)c2cccnc12` reads 26.2%. The value for `CC1CC(C)CN(c2cc(N(C)CCO)c([N+](=O)[O-])c3nonc23)C1` (centres undefined) was 64.2% (active). On to `Cc1cc(C)c2sc(NC(=O)c3ccc([N+](=O)[O-])o3)nc2c1`, for which the inhibition was 54.4% (active). The value for `Cc1c([N+](=O)[O-])cc(C(=O)Nc2ccc(Cc3ccncc3)cc2)cc1[N+](=O)[O-]` was 48.7% (active); that for `O=C(CCl)Nc1ccc(N2CCCCCC2)cc1` was 54.6% (active); that for `COc1ccc(Cc2c(-c3cccc(Cl)c3)nc3cc(C)c(Br)c(C)n23)c(C)c1` was 41.3% (active).

On to `N#Cc1cc(Br)ccc1N=C1CCCN1c1ccccc1`, for which the inhibition was 44.5% (active). The result for `CCCOc1ccc(Cn2cnc3ccccc32)cc1` reads 54.6% (active).

Take `COc1ccc(-n2c(/C=C(\C)O)nc(=O)c3c(C)cc(C)nc32)cc1`: the inhibition is 51.8% (active). The value for `CC1CCCN(c2cc(N(C)CCO)c([N+](=O)[O-])c3nonc23)C1` (centres undefined) was 56.2% (active); that for `Cc1nc2ccccc2n1/N=C/c1ccc([N+](=O)[O-])o1` was 70.9% (active). For the molecule `COC(=O)c1ccc(NC(=O)CSc2nnc(C)n2CC2CCCO2)cc1` (centres undefined), the inhibition is 50.5% (active). As for `CC(=O)Nc1ccc(C2=CC(=O)CC(C)(C)C2)cc1`, the inhibition was 60.2% (active). The result for `O=C(NCCN1C(=O)S/C(=C\c2ccc(OC(F)F)cc2)C1=O)c1cnccn1` reads 30.1%; that for `CCCn1c(=NC(=O)CCS(=O)(=O)c2ccccc2)sc2cc(S(N)(=O)=O)ccc21`, 32.3%.

For `COc1cc2c(cc1OC)CN(C(=O)Cn1ccccc1=O)CC2`, the inhibition is 56.6% (active). The result for `Cn1c(SCC(=O)Nc2ccc(N3CCOCC3)cc2)nnc1-c1ccccc1` reads 46.2% (active); that for `Cn1cccc1C(=O)OCC(=O)NCCCc1ccccc1`, 54% (active). With `N#CC1=C(N)C(C#N)(C#N)[C@H](c2c(F)cccc2F)[C@H]2CC3(CC=C12)OCCO3`, the inhibition was 60.9% (active). For the molecule `COc1cc2c(cc1OC)CN(C(=O)c1ccc([N+](=O)[O-])o1)CC2`, the inhibition was 65.1% (active). The result for `COc1ccc(-c2cc(NC=O)c3ncc(-c4ccc(OC)c(OC)c4)n3c2)c(OC)c1` reads 53.5% (active); that for `O=C(COC(=O)C1CC(=O)N(Cc2ccccc2)C1)Nc1ccc2c(c1)OCO2` (centres undefined), 50.9% (active).

For the molecule `O=C(Nc1nc2c(Cl)cccc2s1)c1ccc([N+](=O)[O-])o1`, the inhibition is 65.3% (active). The value for `O=C(CSC1=NCCS1)N1CCN(c2ccc(Cl)cc2)CC1` was 56.3% (active); that for `COC(=O)c1ccc(NC(=O)COc2cccc(-n3cnnn3)c2)cc1` was 41.3% (active). The value for `Cn1c(SCC(=O)Nc2ccc(N3CCOCC3)cc2)nnc1-c1ccco1` was 56.5% (active).

`CCS(=O)(=O)N1Cc2cc(C(=O)NCC3CC3)nc(-c3cccc(-c4cccnc4)c3)c2[C@@H]1CCO`: the inhibition was 47.6% (active). The result for `CCn1c2ccccc2c2cc(/C=N/n3cn[nH]c3=S)ccc21` reads 28.1%. The result for `CCOc1ccc(C(C)=O)cc1COC(=O)c1cc([N+](=O)[O-])ccc1N1CCOCC1` reads 58.2% (active).
